Experimental data reported in PubChem BioAssay AID504848 (National Center for Advancing Translational Sciences (NCATS), 2011).
Hit rate of the full screen: of about 2,300 compounds, about 1,400 (61%) were called active. Inconclusive results (about 29%) are left out. So high a share suggests a set chosen from earlier hits. The list shows a part of the results. Unmarked numbers belong to inactive results. The call rests on the fitted dose curve; in most records, active means well fitted inhibition curve with a large enough effect; inconclusive means small, poorly fitted or top-dose-only effect, or effect the other way; inactive means no such curve, though single readings can be large or run the other way.

Assay: Confirmation screen for delayed death inhibitors of the malarial parasite plastid, 96 hour incubation; further: nearly all actives have a fitted effect of over 60% in size
Conditions: P. falciparum luciferase growth in erythrocytes; series mostly up to 28.7 µM; activity change, negative = inhibition: at the top concentration
Outline: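 Erythrocytes infected with luciferase-expressing P. falciparum (2% hematocrit, 0.1% parasitemia final) in RPMI 1640 with 0.5% Albumax, exposed to compounds 96 h at 37 C, 5% CO2. Growth inhibition read as decreased luciferase luminescence.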
On the % scale 0 is the no-effect control and ±100 the full control effect; potency means the concentration at half of the fitted maximal effect.

Row | SMILES | Potency | activity change, negative = inhibition
1 | O=S(=O)(NCC(O)c1ccccc1)c1cc(Cl)sc1Cl (centres undefined) |  | 14.6%
2 | CN(Cc1ccccc1Cl)C(=O)C1CCC(=O)N(CCc2cccc(F)c2)C1 (centres undefined) | 7.94 µM (active) | 
3 | C=CCNC(=O)c1onc(CSc2cccc(Cl)c2)c1C(=O)O |  | -11.1%
4 | CCOc1ccc(/C=C/C(=O)NCCc2ccc(OC)c(OC)c2)cc1 | 15.8 µM (active) | 
5 | Cc1ccc(NC2=C/C(=N\S(=O)(=O)c3cccs3)c3ccccc3C2=O)c(C)c1 | 0.0708 µM (active) | 
6 | Cc1ccc2c(CN(C)Cc3cccc(F)c3)cc(=O)oc2c1C | 12.6 µM (active) | 
7 | CCOc1ccc(S(=O)(=O)Nc2cc(S(=O)(=O)N(CC)CC)ccc2N2CCCC2)cc1 | 0.501 µM (active) | 
8 | O=c1c(Cl)cc(Cl)nn1-c1ccccc1 | 12.6 µM (active) | 
9 | O=C(CSc1cccc2cccnc12)N/N=C/c1cccnc1 | 12.6 µM (active) | 
10 | Fc1ccccc1C1c2[nH]c3ccccc3c2CCN1Cc1cccn1-c1ncccn1 (centres undefined) | 12.6 µM (active) | 
11 | COC(=O)C1=C(C)NC2=C(C(=O)CC(c3cccs3)C2)C1c1ccsc1 (centres undefined) | 12.6 µM (active) | 
12 | CCOC(=O)c1cc2c(nc1NC(=S)Nc1ccccc1)CC(C)(C)OC2 | 12.6 µM (active) | 
13 | CCCn1c(=NC(=O)CCS(=O)(=O)c2ccccc2)sc2cc(S(N)(=O)=O)ccc21 | 12.6 µM (active) | 
14 | O=C1/C(=C/c2ccc(Cl)cc2)SC(=S)N1CCC(=O)N1CCCCC1CCO (centres undefined) | 12.6 µM (active) | 
15 | Cc1onc(-c2c(F)cccc2Cl)c1-c1nnc(-c2ccc(C(F)(F)F)cc2)o1 | 6.31 µM (active) | 
16 | CCc1ccc(/C=C/c2c[nH]c3ccccc23)[n+](CC)c1 | 0.0501 µM (active) | 
17 | COC(=O)c1ccc(C2N=C(c3cccs3)CC(c3ccccc3O)N2)cc1 (centres undefined) | 5.62 µM (active) | 
18 | CC(=O)N1CCSc2ccc(S(=O)(=O)Nc3ccc(C)cc3)cc21 | 12.6 µM (active) | 
19 | O=C(NCc1ccccn1)Nc1cc(Cl)ccc1Cl | 6.31 µM (active) | 
20 | CC(=O)Nc1sc(C)c(C)c1C(=O)OCC(=O)N(CC(C)C)C1CCS(=O)(=O)C1 (centres undefined) | 12.6 µM (active) | 

Row | SMILES | Potency | activity change, negative = inhibition
21 | Cc1cccc(N2CCN(S(=O)(=O)c3ccc4c(c3)NC(=O)CO4)CC2)c1C | 11.2 µM (active) | 
22 | CCOC(=O)C1CCCCN1Cc1cccc(OCc2ccccc2)c1 (centres undefined) | 12.6 µM (active) | 
23 | CC(C)(C)c1nc(SCC(=O)Nc2ccc(N3CCOCC3)cc2)c2ccccc2n1 | 8.91 µM (active) | 
24 | CN(CCCN1CCOCC1)C(=O)c1ccc2nc(Cc3cccc(Cl)c3)oc2c1 | 11.2 µM (active) | 
25 | N#CCc1nc(C(c2ccccc2)c2ccccc2)no1 | 7.08 µM (active) | 
26 | O=C(NNc1c2ccccc2nc2ccccc12)C(O)c1ccccc1 (centres undefined) | 10 µM (active) | 
27 | O=C(/C=C/Sc1ccccc1)c1ccccc1 | 11.2 µM (active) | 
28 | S=c1nc2c(n[nH]1)c1ccccc1n2CCc1ccccc1 | 12.6 µM (active) | 
29 | Cc1cccc(NC(=O)c2cn(-c3ccccc3)nc2-c2ccccc2)c1 | 14.1 µM (active) | 
30 | COc1ccc2[nH]cc(C(=O)CCl)c2c1 | 12.6 µM (active) | 
31 | Clc1cccc(OCCCCCN2CCOCC2)c1 |  | -30%
32 | Cc1nn2c(Nc3ccccc3)c3c(nc2c1-c1ccccc1)CCC3 | 14.1 µM (active) | 
33 | N#Cc1cccc(NC(=O)Cn2c3[n+](c4ccc(C(F)(F)F)cc42)CCCCC3)c1 | 0.251 µM (active) | 
34 | CCCc1c(NC(=O)Nc2ccc(F)cc2)cnn1-c1ccccc1 | 11.2 µM (active) | 
35 | CC(NC(=O)CCl)c1ccccc1Br (centres undefined) | 0.794 µM (active) | 
36 | CC(=O)N1CCc2cc(S(=O)(=O)N3CC(C)CC(C)C3)ccc21 (centres undefined) | 8.91 µM (active) | 
37 | CCOC(=O)C(CC)(CC)C(=O)/C=C/c1ccc(Br)cc1 | 6.31 µM (active) | 
38 | Cn1c(=O)n(Cc2ccccc2)c(=O)c2c1nc1n2CCN1Cc1ccco1 | 7.94 µM (active) | 
39 | COc1cccc(NC(=O)c2ccc(CN3CCN(c4ccccc4)CC3)cc2)c1 | 14.1 µM (active) | 
40 | O=C(COC(=O)c1c2c(nc3ccccc13)CCN(Cc1ccccc1)C2)Nc1c(F)cccc1F | 5.01 µM (active) | 

Row | SMILES | Potency | activity change, negative = inhibition
41 | COc1cc(/C=C2\COC/C(=C\c3ccc(O)c(OC)c3)C2=O)ccc1O | 3.55 µM (active) | 
42 | CCOC(=O)c1c(C)nc(C)c(C(=O)OCC)c1-c1ccc(Br)cc1 | 11.2 µM (active) | 
43 | COc1ccc(Cl)cc1NC(=O)c1noc(C)c1[N+](=O)[O-] | 12.6 µM (active) | 
44 | COC(=O)c1ccccc1SC1CC(=O)N(c2ccccc2)C1=O (centres undefined) |  | -1.25%
45 | CCCc1cc(=O)oc2cc(OC(C)C(=O)NCc3ccccn3)c(Cl)cc12 (centres undefined) | 15.8 µM (active) | 
46 | COc1ccc(CN2C(=O)c3ccccc3C2C(=O)NC2CCC(C)CC2)c(OC)c1 (centres undefined) | 7.08 µM (active) | 
47 | COc1ccc(-c2cc(C)no2)cc1S(=O)(=O)Nc1cccc(CN2CCCC2)c1 | 12.6 µM (active) | 
48 | CCOC(=O)Nc1ccc2c(CNC(C)c3ccccc3OC)cc(=O)oc2c1 (centres undefined) | 12.6 µM (active) | 
49 | COc1ccc(C(=O)/C=C/c2cccnc2)c(OC)c1 | 3.55 µM (active) | 
50 | Nc1c(C(=O)CSc2nc3ccccc3o2)c(=O)[nH]c(=O)n1C1CC1 | 12.6 µM (active) | 
51 | O=C(CSc1nnc(NC(=O)c2ccccc2[N+](=O)[O-])s1)NCC1CCCO1 (centres undefined) | 14.1 µM (active) | 
52 | CC(C)(C)Nc1nc(Cl)nc(NC2CCCCC2)n1 | 12.6 µM (active) | 
53 | CCn1c(=O)cc(C(=O)OC)sc1=Nc1ccc(F)c(F)c1 |  | -11.1%
54 | Cc1ccc(C2(C)NC(=O)N(CC(=O)N3CCN(S(=O)(=O)c4cccc(F)c4)CC3)C2=O)cc1 (centres undefined) | 7.08 µM (active) | 
55 | Cc1nc([N+](=O)[O-])c(Br)n1CC(=O)c1ccc(Cl)cc1 | 7.94 µM (active) | 
56 | Cc1coc2cc3oc(=O)c(CCC(=O)NCCCn4ccnc4)c(C)c3cc12 | 12.6 µM (active) | 
57 | NC(=O)CSc1nc2c(sc3ccccc32)c(=O)n1CCCN1CCOCC1 | 3.16 µM (active) | 
58 | Cc1ccc(Cn2c(C)nc3c(c2=O)c2nc4ccccc4nc2n3Cc2ccco2)cc1 | 5.01 µM (active) | 
59 | CCOC(=O)c1c[nH]c2cc(OCC(C)C)c(OCC(C)C)cc2c1=O | 0.178 µM (active) | 
